A short description of assay [1]: NCI Yeast Anticancer Drug Screen. Data for the rad50 strain (AID 155).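 Also: 0% = growth of vehicle-only cultures of the same strain.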 Conditions: S. cerevisiae rad50 strain growth inhibition, active compounds read high. A digest of the protocol: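 Yeast carrying a defined DNA repair defect were exposed to test compounds, and growth was compared with vehicle-treated controls to give percent inhibition.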
A short description of assay [2]: NCI Yeast Anticancer Drug Screen. Data for the mec2-1 strain (AID 157). Conditions: S. cerevisiae mec2-1 strain, active compounds read high. The gist of the method:
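Cells of the genetically defined mec2-1 yeast strain are incubated with test compound. Inhibition of growth is calculated against vehicle-treated controls.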

Assay [3] in a line: NCI Yeast Anticancer Drug Screen. Data for the sgs1 mgt1 strain (AID 161).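 Also: 0% = growth of cultures given vehicle only.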 The following applies: S. cerevisiae sgs1 mgt1 strain, active compounds read high. The gist of the method:
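Test agents were incubated with a DNA-repair-mutant yeast strain. Growth was then read and compared against vehicle-treated controls.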

Assay [4] in a line: NCI Yeast Anticancer Drug Screen. Data for the cln2 rad14 strain (AID 165).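 Also: 0% = growth equal to vehicle treated cultures.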 Conditions: S. cerevisiae cln2 rad14 strain, active compounds read high. The gist of the method:
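The screen exposed genetically defined yeast (cln2 rad14) to test compounds and scored growth inhibition relative to vehicle-treated controls.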

A short description of assay [5]: NCI Yeast Anticancer Drug Screen. Data for the bub3 strain (AID 167). Conditions: S. cerevisiae bub3 mutant strain, active compounds read high. A digest of the protocol:
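Compounds were applied to a genetically altered yeast strain carrying a cell-cycle control defect. Growth inhibition was scored against vehicle-treated controls.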

The nature of assay [6]: NCI Yeast Anticancer Drug Screen. Data for the mlh1 rad18 strain (AID 175). Conditions: S. cerevisiae mlh1 rad18 strain growth inhibition, active compounds read high. A digest of the protocol:
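Compound-treated yeast growth, normalised to vehicle controls. Strain bears defined DNA repair mutations.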

[7] abbreviates: at 5.0 µM (retest, dose inferred, filed as 0.5).
The mark [8] stands for this setting: at 50.0 µM (retest, dose inferred, filed as 5.0).

We go through nine compounds from PubChem BioAssay (NCI).

Compounds without any hit were thinned out: in the full panel of roughly 79,000, 15% have a hit. Values without a mark were called inactive. The source made the active and inactive calls. Rule as the data show it: active = growth inhibition above about 70%; inactive = the rest.

`Cc1cc(=O)c2cc(N=Cc3ccc([N+](=O)[O-])o3)ccc2o1`: the growth inhibition in assay [1] (setting [7]) was -1%; in assay [1] (setting [8]), 72% (active); in assay [1] (at 50.0 µM) it was 74.9% (active); in assay [2] (setting [7]) it was -10%; in assay [2] (setting [8]), 23%; in assay [2] (at 50.0 µM), 17.9%. The growth inhibition is -6% in assay [3] (setting [7]); 54% in assay [3] (setting [8]); 42.6% in assay [3] (at 50.0 µM); 0% in assay [4] (setting [7]); 10% in assay [4] (setting [8]); 21.2% in assay [4] (at 50.0 µM). Further, the growth inhibition is -4% in assay [5] (setting [7]); 6% in assay [5] (setting [8]); 6.1% in assay [5] (at 50.0 µM); 10% in assay [6] (setting [7]); 49% in assay [6] (setting [8]); 40% in assay [6] (at 50.0 µM).
For `COc1ccc(CCBr)cc1`, the growth inhibition in assay [1] (setting [7]) was -1%; in assay [1] (setting [8]), -17%; in assay [1] (at 50.0 µM), 14.7%; in assay [2] (setting [7]), -23%; in assay [2] (setting [8]) it was -13%; in assay [2] (at 50.0 µM), 14%. Also, the growth inhibition in assay [3] (setting [7]) is -15%; in assay [3] (setting [8]), -7%; in assay [3] (at 50.0 µM), 22.2%; in assay [4] (setting [7]) it was 17%; in assay [4] (setting [8]), -1%; in assay [4] (at 50.0 µM) it was 0.5%. Besides, the growth inhibition is -17% in assay [5] (setting [7]); -7% in assay [5] (setting [8]); 18.1% in assay [5] (at 50.0 µM); -27% in assay [6] (setting [7]); -41% in assay [6] (setting [8]); 15.2% in assay [6] (at 50.0 µM).
`COc1ccc(-c2c(C(=O)O)[nH]c3ccccc23)cc1`: the growth inhibition was 38% in assay [1] (setting [7]); 90% (active) in assay [1] (setting [8]); 96.8% (active) in assay [1] (at 50.0 µM); 12% in assay [2] (setting [7]); 87% (active) in assay [2] (setting [8]); 97.5% (active) in assay [2] (at 50.0 µM). For the same compound, the growth inhibition is 35% in assay [3] (setting [7]); 98% (active) in assay [3] (setting [8]); 97.5% (active) in assay [3] (at 50.0 µM); 25% in assay [4] (setting [7]); 88% (active) in assay [4] (setting [8]); 98.5% (active) in assay [4] (at 50.0 µM). Further, the growth inhibition is 58% in assay [5] (setting [7]); 98% (active) in assay [5] (setting [8]); 96.2% (active) in assay [5] (at 50.0 µM); 65% in assay [6] (setting [7]); 97% (active) in assay [6] (setting [8]); 99% (active) in assay [6] (at 50.0 µM).
With `COc1ccc(C(=O)OC(=O)c2ccc(OC)cc2)cc1`, the growth inhibition in assay [1] (setting [7]) is 5%; in assay [1] (setting [8]), 9%; in assay [1] (at 50.0 µM), 71.4% (active); in assay [2] (setting [7]), -6%; in assay [2] (setting [8]) it was 7%; in assay [2] (at 50.0 µM), 18.1%. For the same compound, the growth inhibition is 2% in assay [3] (setting [7]); -70% in assay [3] (setting [8]); 22.1% in assay [3] (at 50.0 µM); 4% in assay [4] (setting [7]); -4% in assay [4] (setting [8]); 6.05% in assay [4] (at 50.0 µM). Further, the growth inhibition was -1% in assay [5] (setting [7]); 8% in assay [5] (setting [8]); 28.1% in assay [5] (at 50.0 µM); -10% in assay [6] (setting [7]); 16% in assay [6] (setting [8]); 74.4% (active) in assay [6] (at 50.0 µM).
In the case of `NC(=S)Nc1cccc(C(F)(F)F)c1`, the growth inhibition was -14% in assay [1] (setting [7]); 92% (active) in assay [1] (setting [8]); 99.2% (active) in assay [1] (at 50.0 µM); -20% in assay [2] (setting [7]); 95% (active) in assay [2] (setting [8]); 99.2% (active) in assay [2] (at 50.0 µM). Also, the growth inhibition in assay [3] (setting [7]) was -10%; in assay [3] (setting [8]), 92% (active); in assay [3] (at 50.0 µM) it was 99.2% (active); in assay [4] (setting [7]), -45%; in assay [4] (setting [8]) it was 92% (active); in assay [4] (at 50.0 µM) it was 98.9% (active). Further, the growth inhibition in assay [5] (setting [7]) is -24%; in assay [5] (setting [8]) it was 94% (active); in assay [5] (at 50.0 µM), 98.9% (active); in assay [6] (setting [7]), -19%; in assay [6] (setting [8]), 93% (active); in assay [6] (at 50.0 µM) it was 98.9% (active).
For `CCCC(C)OC(=O)Nc1cccc(Cl)c1` (configuration not stated), the growth inhibition in assay [1] (setting [7]) is -15%; in assay [1] (setting [8]), 3%; in assay [1] (at 50.0 µM), 98.4% (active); in assay [2] (setting [7]) it was -4%; in assay [2] (setting [8]), -7%; in assay [2] (at 50.0 µM) it was 98.2% (active). In addition, the growth inhibition in assay [3] (setting [7]) was -2%; in assay [3] (setting [8]) it was -10%; in assay [3] (at 50.0 µM), 98.9% (active); in assay [4] (setting [7]), -29%; in assay [4] (setting [8]), -1%; in assay [4] (at 50.0 µM) it was 97.9% (active). In addition, the growth inhibition is -21% in assay [5] (setting [7]); 1% in assay [5] (setting [8]); 97.5% (active) in assay [5] (at 50.0 µM); -20% in assay [6] (setting [7]); 16% in assay [6] (setting [8]); 97.6% (active) in assay [6] (at 50.0 µM).
As to `Oc1cc(-[n+]2ccc3ccccc3c2)c(O)c2ccccc12`, the growth inhibition is 10% in assay [1] (setting [7]); 70% (active) in assay [1] (setting [8]); 44.2% in assay [1] (at 50.0 µM); -1% in assay [2] (setting [7]); 27% in assay [2] (setting [8]); 39.2% in assay [2] (at 50.0 µM). Also, the growth inhibition in assay [3] (setting [7]) is 11%; in assay [3] (setting [8]) it was 45%; in assay [3] (at 50.0 µM), 15.6%; in assay [4] (setting [7]), -4%; in assay [4] (setting [8]), -10%; in assay [4] (at 50.0 µM), -20.8%. Also, the growth inhibition in assay [5] (setting [7]) is 24%; in assay [5] (setting [8]) it was 72% (active); in assay [5] (at 50.0 µM) it was 64.5%; in assay [6] (setting [7]), 16%; in assay [6] (setting [8]), 46%; in assay [6] (at 50.0 µM), 54.1%.
As for `Cc1ccc2c(c1)-c1cc(C)ccc1C2(O)c1ccccc1`, the growth inhibition in assay [1] (setting [7]) is 3%; in assay [1] (setting [8]) it was 83% (active); in assay [1] (at 50.0 µM), 99% (active); in assay [2] (setting [7]) it was 14%; in assay [2] (setting [8]), 66%; in assay [2] (at 50.0 µM) it was 97.9% (active). For the same compound, the growth inhibition is 6% in assay [3] (setting [7]); 89% (active) in assay [3] (setting [8]); 93.7% (active) in assay [3] (at 50.0 µM); -7% in assay [4] (setting [7]); 79% (active) in assay [4] (setting [8]); 97.2% (active) in assay [4] (at 50.0 µM). Further, the growth inhibition in assay [5] (setting [7]) was 3%; in assay [5] (setting [8]), 95% (active); in assay [5] (at 50.0 µM), 96.7% (active); in assay [6] (setting [7]) it was -6%; in assay [6] (setting [8]) it was 95% (active); in assay [6] (at 50.0 µM), 99.2% (active).
`CCCCN(Cc1ccccc1)CC(O)c1cc2c(c3ccccc13)CCCC2` (configuration not stated): the growth inhibition in assay [1] (setting [7]) was -2%; in assay [1] (setting [8]), 85% (active); in assay [1] (at 50.0 µM), 95.9% (active); in assay [2] (setting [7]) it was 9%; in assay [2] (setting [8]), 89% (active); in assay [2] (at 50.0 µM), 80% (active). The growth inhibition is 0% in assay [3] (setting [7]); 95% (active) in assay [3] (setting [8]); 93.2% (active) in assay [3] (at 50.0 µM); -7% in assay [4] (setting [7]); 59% in assay [4] (setting [8]); 92.2% (active) in assay [4] (at 50.0 µM). In addition, the growth inhibition in assay [5] (setting [7]) is -7%; in assay [5] (setting [8]) it was 84% (active); in assay [5] (at 50.0 µM), 76.1% (active); in assay [6] (setting [7]) it was 18%; in assay [6] (setting [8]), 92% (active); in assay [6] (at 50.0 µM), 92.8% (active).
